Shown are actives, neighbours in structure and some others; about 20% of the full set was active somewhere.
Shiga toxin inh – blocks Shiga toxin action in Vero cells. inhibition, % at 38.7 µM. 290,000 tested, 9.2% active. Vero cells, Shiga toxin protein synthesis inhibition reporter. AID 2315; in the data active means inhibition mostly above about 28%, no sharp cut-off; inactive means mostly below about 43%; further: 0% is about no effect
CHX counter – counter-screen for Shiga toxin inhibitors: cycloheximide protein synthesis inhibition. cell reporter, cycloheximide protein synthesis inhibition counterscreen. max response, %. 300,000 tested, 12% active; in the data active means max response mostly above about 13%, no sharp cut-off; inactive means mostly below about 14%; further: read at 38.3 µM for the half of the compounds with a filed dose; 0% is about no effect
Pf growth 48h – P. falciparum growth inhibition at 48 hours (one generation); P. falciparum luciferase growth in erythrocytes, 48 h; Potency, µM (doses to about 28.7 µM), for the others: at the highest dose activity change, negative = inhibition, most hits filed as inhibitors; 310,000 tested, 5.9% active; AID 504832; further: potency means the concentration at half of the fitted maximal effect; on the % scale 0 is the no-effect control and ±100 the full control effect
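Erythrocytes infected with P. falciparum carrying an integrated firefly luciferase reporter (2% hematocrit, 0.1% parasitemia final) were exposed to compounds in RPMI 1640 with 0.5% Albumax at 37 C, 5% CO2. Growth inhibition was scored as reduced luminescence.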
Pf growth 96h – inhibits malaria parasite growth, 96 h | Potency, µM (top dose mostly 28.7 µM), for inactives: at the highest dose activity change, negative = inhibition, usual class: inhibitors | AID 504834 | 320,000 tested, 6.9% active | P. falciparum luciferase reporter growth, 96 h; further: potency means the concentration at half of the fitted maximal effect; on the % scale 0 is the no-effect control and ±100 the full control effect
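Cell-based qHTS: luciferase-tagged P. falciparum in erythrocytes (2% hematocrit, 0.05% parasitemia final) incubated with compounds for 96 hours, 37 C, 5% CO2; luciferase detection reagent then added and luminescence measured.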
HCMV inh – human cytomegalovirus inhibition. HFF cells, HCMV-luciferase reporter, 72 h; stronger effect = lower value. activity change, negative = inhibition, % at 57.5 µM. 410,000 tested, 4.5% active. AID 1259415; in the data active means activity change below about -60%; inconclusive means no clear call, values can overlap the other calls; inactive means above about -39%; further: on the % scale 0 is the no-effect control and ±100 the full control effect
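Human foreskin fibroblasts infected with luciferase-reporter HCMV at MOI 1 PFU/cell, compounds at two doses. Luciferase measured 72 h post infection; normalized to buffer-only basal and Salinomycin (10uM) controls.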
* marks the source's active call; other numbers are inactive results; ? = inconclusive; . = no result given; [ ] = another dose, or the depositor's remark. Unless noted, the call rests on the fitted dose curve; in most records, active means well fitted inhibition curve with a large enough effect; inconclusive means small, poorly fitted or top-dose-only effect, or another doubt; inactive means no such curve, though single readings can be large or run the other way.

SMILES	Shiga toxin inh	CHX counter	Pf growth 48h	Pf growth 96h	HCMV inh
CC(=O)Nc1ccccc1C(=O)C(=O)Nc1cccc(Br)c1	100.2*	37.4*	25.5%	?	14.0
Cc1cc(=O)n2nc(N(C)CC(=O)NCc3cccc(Br)c3)sc2n1	.	.	.	.	11.4
CN(c1ccc(C(=O)Nc2ccc(Cl)cn2)cc1)S(=O)(=O)c1ccccc1	19.9	11.7	-12.9%	-27.2%	-66.1*
CCNc1ccc(C(=O)OCC)cc1NC(=O)c1cccc(N(C)C)c1	18.2	-1.9	?	-27.4%	?
COc1cc(/C=N/OCC(=O)Nc2ccc(OC(F)F)cc2)ccc1OCc1ccccc1	21.9	45.5*	25.1%	18.5%	12.4
CCCS(=O)(=O)c1c(S(=O)(=O)CCC)c2ccc(C(N)=O)cn2c1C(=O)c1ccc(OC)cc1	12.2	-4.3	?	11.9%	-7.0
COc1ccc2oc(=O)cc(CN3CCN(C(=O)c4ccccc4Br)CC3)c2c1	.	.	.	.	-25.8
CC(C)n1cnc2cc(NCc3nc4ccccc4n3C)ccc21	81.8*	72.7*	127.6%	10.8%	123.1
Cc1ccc2cc3cc(C(=O)N4CCCCC4C)oc3nc2c1 (configuration not stated)	61.2*	20.8*	9.28µM*	45.2%	56.7
COCCNC(=O)c1ccc(C(=O)C(=O)c2ccccc2)cc1	9.9	23.5	-17.9%	51.6%	-2.6
Cc1ccc(CNc2nc(-c3cccnc3)nc3ccccc23)cc1	-1.8	8.1	6.57µM*	?	-12.3
CCCCN(CCCNC(=O)Cn1nc(CC)n2c(cc3sc(C)cc32)c1=O)Cc1ccccc1	22.4	-4.5	?	35.9%	-25.3
CC1CCC(C(C)C)C(OC(=O)COC(=O)c2ccc(N)cc2)C1 (configuration not stated)	-3.4	-2.7	-12.1%	?	-4.8
Cc1ccc(C(=O)NCc2ccc3c(c2)OCO3)cc1S(=O)(=O)N1CCCCC1	0.4	-1.3	?	0.0%	-23.6
CCCCNC(=O)c1cc([N+](=O)[O-])[nH]n1	-11.6	3.7	0.6%	98.2%	-7.7
COc1ccc(CN2CCSCC2)c(C)c1C	-2.7	-2.9	-2.0%	8.28µM*	22.2
CCCCc1ccc(NC(=S)Nc2ccc(Cl)c(S(=O)(=O)N(C)C)c2)cc1	11.5	1.1	-14.2%	?	-62.9*
CC(C)COc1nc2ccccc2nc1C(C#N)C(=O)NC1CCCCC1 (configuration not stated)	-4.2	-2.5	.	?	?
COc1ccc(CCNC(=O)CCCCCN2C(=O)c3ccccc3C2=O)cc1	-5.6	7.4	-16.6%	?	-1.4
CN1CCN(c2ccccc2NC(=O)COc2ccc(Br)cc2)CC1	-18.6	-2.2	.	1.85µM*	-6.9
Cc1ccc(Cn2ccc(C3CC3)n2)cc1	52.2	61.9*	116.9%	101.8%	?
Cc1nnc(SCC(=O)NC2CC2)n1CC1CCCO1 (configuration not stated)	-11.3	-1.6	8.2%	0.0%	?
COc1cc(C(=O)NCc2cccnc2)ccc1OCC(=O)Nc1cccc(C(F)(F)F)c1	.	.	-2.5%	?	-73.2*
Cc1ccc(CN2CCN(Cc3ccncc3)CC2CCO)o1 (configuration not stated)	-13.3	-2.8	10.1%	?	-1.1
CC(Nc1nc(-c2cccnc2)nc2ccccc12)c1ccc(F)cc1 (configuration not stated)	1.3	-1.9	4.65µM*	6.57µM*	-34.2
SMILES	Shiga toxin inh	CHX counter	Pf growth 48h	Pf growth 96h	HCMV inh
CCN(c1ccccc1)S(=O)(=O)c1ccc(C(=O)Nc2cccc(C)n2)cc1	.	.	9.28µM*	?	19.4
COc1ccc(C(=O)NC2CCN(S(=O)(=O)c3ccccc3F)CC2)cc1	-6.5	-3.3	10.4µM*	-13.2%	4.1
C=CCN(c1ccccc1OC)S(=O)(=O)c1cccc(C(=O)Nc2nnc(C3CC3)s2)c1	.	.	10.4µM*	9.28µM*	-5.4
Cc1c(Cl)cccc1NC(=S)N(Cc1cccnc1)Cc1ccccc1Cl	-12.4	-1.9	?	13.2%	-24.4
Cc1cc2nc(C(C)(C)C)c(Cc3ccsc3)n2c(C)c1Br	.	.	.	.	12.7
Cn1c2ccccc2c(=O)c2ccc(C#Cc3ccc(N)cc3)cc21	20.4	25.6*	-25.1%	9.28µM*	?
O=C(NCc1ccco1)c1ccc2c(c1)N(Cc1ccc(F)cc1)C(=O)c1ccccc1S2(=O)=O	.	.	.	.	-19.5
CC(=O)c1cc(-c2ccc(F)cc2)n(CCC(=O)Nc2cccnc2)c1C	9.1	3.1	9.28µM*	17.1%	58.4
CSc1ncc(OCc2ccccc2)c(=O)[nH]1	6.0	4.9	3.5%	39.3%	?
